Inconclusive results are not listed. Where a call stands in place of a potency, no number is given. The source made the active and inactive calls. The call rests on the fitted dose curve; in most records, active means well fitted inhibition curve with a large enough effect; inconclusive means small, poorly fitted or top-dose-only effect; inactive means no such curve, though single readings can be large or run the other way.
assay: S16 Schwann cell PMP22 intronic element firefly luciferase assay (AID 624032); conditions: S16 rat Schwann cells, PMP22 element FLuc, 24 h; series mostly up to 57.5 µM; further: nearly all actives have a fitted effect of over 30% in size
Excerpt: Charcot-Marie-Tooth-Association [CMTA]
National Center for Advancing Translational Sciences [NCATS]
Charcot-Marie-Tooth (CMT) disease was first characterized by Jean-Martin Charcot and Pierre Marie in France and, independently, by Howard Henry Tooth in England in 1886. CMT is one of the most common inherited neurological diseases, affecting approximately 1 in 2,500 Americans. […] The most prevalent type of CMT is known as CMT1A and caused by a duplication of the PMP22 gene which leads to over-expression of this protein. PMP22 is a glycosylated intrinsic membrane protein accounting for 2-5% of the myelin protein content, and its over-expression results in demyelination and subsequently axonal loss.
A pair of cellular transcription-based assays was developed in the S16 rat Schwann cell lines (Hai, M., et al., 2002) stably transfected with orthogonal reporters - firefly luciferase (Fluc) and beta-lactamase (beta-Lac) - whose expression is driven by an intronic regulatory element of the PMP22 gene (Jones, E.A., et al., 2011) to recapitulate endogenous expression of PMP22. The current assay employs Fluc to report on PMP22 expression. A comprehensive library of approved drugs, the NCGC Pharmaceutical Collection (Huang, R., et al., 2011), was screened in the cross-validating platform of the orthogonal reporter assays to identify drug modulators inhibitory towards PMP22 expression.
A set of counter-screens was devised to address non-specific activity of the library. An ATP-dependent CellTiter-Glo assay (developed by Promega Corp) was utilized to control cell viability. In addition, biochemical Fluc enzyme assay was performed to assess direct inhibition of the Fluc enzymatic activity.
Hai, M., Muja, N., DeVries, G.H., Quarles, R.H. and Patel, P.I. Comparative analysis of Schwann cell lines as model systems for myelin gene transcription studies. J Neurosci Res, 2002. 69(4): pp 497-508
Huang, R., Southall, N., Wang, Y., Yasgar A., Shinn P., Jadhav, A. , Nguyen, D.-T. and Austin, C.P., The NCGC pharmaceutical collection: a comprehensive resource of clinically approved drugs enabling repurposing and chemical genomics. Sci Transl Med, 2011. 3(80): p. 80ps16.
S16 Schwann cell PMP22 intronic element firefly luciferase assay
The FLuc-expressing S16 cells were seeded in white solid 1536-well plates at between 500-750 cells/4uL in DMEM medium containing 10% FBS, w/o phenol red. After overnight incubation at 37 degree Celsius/5% C02, 23 nL of compounds or DMSO were delivered to each well using a pin tool, followed by 24h-incubation at 37 degree Celsius/5% C02. Then 4 uL ONE-Glo luminescent substrate mix (Promega) was added to each well. Luminescence was measured on a ViewLux plate reader (Perkin Elmer). The % activity was determined by normalizing to the average readings of PTC124 (a positive control) - treated cells relative to DMSO-treated cells (0% Activity). The concentration-effect curves were then classified based on curve quality (r2), response magnitude and degree of measured activity.
Potency means the concentration at half of the fitted maximal effect.

Row | SMILES | Potency
1 | CCN(CC)CCC(=O)N1c2ccccc2Sc2ccc(C(F)(F)F)cc21 | 14.4 µM (active)
2 | Cc1cccc(Nc2ncccc2C(=O)O)c1C | inactive
3 | CCc1ccc(S(=O)(=O)O)cc1 | inactive
4 | O=C(O)CC/C=C\CC[C@@H]1[C@@H](N2CCCCC2)[C@@H](O)C[C@@H]1OCc1ccc(-c2ccccc2)cc1 | inactive
5 | CC1CC(OC(=O)C(O)c2ccccc2)CC(C)(C)C1 (stereo not given) | inactive
6 | CC1(C)S[C@@H]2[C@H](NC(=O)C3(N)CCCCC3)C(=O)N2[C@H]1C(=O)O | inactive
7 | NC(=S)N=Nc1ccc(NN=C(N)N)cc1 | inactive
8 | CCN(CC)CCC(=O)N1c2ccccc2Sc2ccc(Cl)cc21 | 10.2 µM (active)
9 | O=C(NCCNCC(O)COc1ccc(O)cc1)N1CCOCC1 (stereo not given) | inactive
10 | COc1ccc(/C=C/C(=O)O)cc1 | inactive
11 | O=C1c2ccccc2C(=O)C1c1ccc(Cl)cc1 | inactive
12 | OC[C@H]1O[C@@H]2O[C@H]3[C@H](O)[C@@H](O)[C@@H](O[C@H]4[C@H](O)[C@@H](O)[C@@H](O[C@H]5[C@H](O)[C@@H](O)[C@@H](O[C@H]6[C@H](O)[C@@H](O)[C@@H](O[C@H]7[C@H](O)[C@@H](O)[C@@H](O[C@H]1[C@H](O)[C@H]2O)O[C@@H]7CO)O[C@@H]6CO)O[C@@H]5CO)O[C@@H]4CO)O[C@@H]3CO | inactive
13 | CN(Cc1ccccc1)Cc1ccccc1 | inactive
14 | OC/C=C/c1ccccc1 | inactive
15 | CN(C)CCCSc1ccccc1NC(=O)/C=C/c1ccccc1 | inactive
16 | NC(N)=NCC1COc2ccccc2O1 (stereo not given) | inactive
17 | CC(/C=C/C=C(\C)C(=O)O[C@@H]1O[C@H](CO[C@@H]2O[C@H](CO)[C@@H](O)[C@H](O)[C@H]2O)[C@@H](O)[C@H](O)[C@H]1O)=C\C=C\C=C(C)\C=C\C=C(/C)C(=O)O[C@@H]1O[C@H](CO[C@@H]2O[C@H](CO)[C@@H](O)[C@H](O)[C@H]2O)[C@@H](O)[C@H](O)[C@H]1O | inactive
18 | COC1=C(OC)C(=O)C(C/C=C(\C)CC/C=C(\C)CC/C=C(\C)CC/C=C(\C)CC/C=C(\C)CC/C=C(\C)CC/C=C(\C)CC/C=C(\C)CC/C=C(\C)CCC=C(C)C)=C(C)C1=O | 0.642 µM (active)
19 | CC1(O)CCC(C(C)(C)O)CC1 (stereo not given) | inactive
20 | O.O.O.O.O.O.O.O=S(=O)([O-])[O-].[Co+2] | inactive

Row | SMILES | Potency
21 | Cc1cc(-c2ccc(N=Nc3c(S(=O)(=O)O)cc4cc(S(=O)(=O)O)cc(N)c4c3O)c(C)c2)ccc1N=Nc1c(S(=O)(=O)O)cc2cc(S(=O)(=O)O)cc(N)c2c1O | 12.8 µM (active)
22 | CN(C)CCC=C1c2ccccc2C(C)(C)c2ccccc21 | inactive
23 | CC(=O)c1ccc2c(c1)N(CCCN1CCN(CCO)CC1)c1ccccc1S2 | 16.1 µM (active)
24 | FCOC(C(F)(F)F)C(F)(F)F | inactive
25 | O=C(O)CCC(=O)c1ccc(-c2ccccc2)cc1 | inactive
26 | CCN(CC)CCOC(=O)c1cccnc1 | inactive
27 | CN(C)C(=O)CCSC(SCCC(=O)O)c1cccc(/C=C/c2ccc3ccc(Cl)cc3n2)c1 (stereo not given) | inactive
28 | CCN(CC)CCOc1ccccc1OC | inactive
29 | Cc1ccc(S(=O)(=O)O)cc1C | inactive
30 | COc1ccc(C(=O)c2ccc(C)cc2)c(O)c1 | inactive
31 | O=P(O)(O)OP(=O)(O)OP(=O)(O)O | inactive
32 | O=C(O)C1=C(CSc2nnnn2CS(=O)(=O)O)CS[C@@H]2[C@H](NC(=O)[C@H](O)c3ccccc3)C(=O)N12 | inactive
33 | CO/N=C(\C(=O)N[C@@H]1C(=O)N2C(C(=O)[O-])=C(C[n+]3cccc4c3CCC4)CS[C@H]12)c1csc(N)n1 | inactive
34 | NC(=O)[C@@H]1CCCN1C(=O)[C@H](Cc1cnc[nH]1)NC(=O)[C@@H]1CCC(=O)N1 | inactive
35 | O=C(O)COc1ccc(CCNS(=O)(=O)c2ccccc2)s1 | inactive
36 | CCN(CC)C(=O)c1cccnc1 | inactive
37 | O=C1c2ccccc2C(=O)C1c1ccc(F)cc1 | inactive
38 | COC(=O)[C@@H](N)CS | inactive
39 | COc1ccc2nc(NC(=O)Nc3ccccc3)sc2c1 | inactive
40 | CC12CCC(C1)C(C)(C)C2=O (stereo not given) | inactive

From PubChem BioAssay (NCATS)
